Data reported in PubChem BioAssay AID651814 (National Center for Advancing Translational Sciences (NCATS), 2012).
The whole screen tested about 2,100 compounds, of which about 590 (28%) were called active. Another 42% or so got no clear call; they are omitted. This is one part of the list. A number with no mark means an inactive call. Calls follow the shape of the dose curve; as a rule, active = well fitted inhibition curve with a large enough effect; inconclusive = small, poorly fitted or top-dose-only effect; inactive = flat fitted curve, though single readings scatter.

biological target: DNA dC->dU-editing enzyme APOBEC-3F (Homo sapiens) (UniProt Q8IUX4); assay: qHTS for inhibitors of Vif-A3F interactions: Cherry picks; conditions: HeLa A3F-eYFP + Vif (tagged APOBEC3F with the HIV-1 protein that degrades it), eYFP fluorescence, 24 h; also: nearly all actives have a fitted effect of over 70% in size;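 as to max response: % of control where 0% means no effect; active compounds raise eYFP fluorescence by blocking Vif-driven A3F loss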
In short: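 HeLa cells stably expressing A3F-eYFP plus Vif, cultured overnight, then exposed to compounds at several concentrations for 24 h at 37 deg C. Reduced Vif-driven degradation read as rising eYFP fluorescence (488 nm ex/500-530 nm em) by laser-scanning cytometry; MG132 as positive control.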
Potency is read from the fitted curve at half-maximal effect.

Sequence of DNA dC->dU-editing enzyme APOBEC-3F (Homo sapiens) (Q8IUX4 whole entry, looked up): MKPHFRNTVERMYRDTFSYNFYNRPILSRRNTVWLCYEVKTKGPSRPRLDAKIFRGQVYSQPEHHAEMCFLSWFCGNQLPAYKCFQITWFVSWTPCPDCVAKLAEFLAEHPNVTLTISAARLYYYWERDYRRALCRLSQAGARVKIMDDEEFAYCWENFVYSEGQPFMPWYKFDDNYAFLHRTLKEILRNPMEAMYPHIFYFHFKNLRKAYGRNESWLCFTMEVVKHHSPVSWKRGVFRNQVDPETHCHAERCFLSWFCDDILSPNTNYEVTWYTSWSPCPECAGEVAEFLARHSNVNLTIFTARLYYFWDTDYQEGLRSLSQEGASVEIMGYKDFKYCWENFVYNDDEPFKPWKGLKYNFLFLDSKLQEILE

Row | Compound | max response [%] | Potency
1 | O=C(O)c1ccccc1/C=N/Nc1ccc(S(=O)(=O)N2CCOCC2)cc1[N+](=O)[O-] | -0.875 | –
2 | Cc1ccc(-c2cn3nc(-c4ccccc4)c(-c4ccccc4)nc3n2)cc1 | – | 18.4 µM (active)
3 | CCN(CC)c1ccc2cc(-c3nc(-c4cc(OC)c(OC)c(OC)c4)no3)c(=O)oc2c1 | – | 0.366 µM (active)
4 | CC(=O)Nc1ccc(NC(=O)C/C(C)=N/NC(N)=S)cc1 | 0.646 | –
5 | CCN(CC)C(=O)Cn1c(C)c(/C=C/c2cc[n+](C)cc2)c2ccccc21 | – | 11.2 µM (active)
6 | NNC(=S)Nc1c(F)cc(F)cc1Br | 1.43 | –
7 | COc1cccc(NC(=O)c2sc3nc(C)c(C(=O)Nc4ccc(C)cc4C)c(-c4ccco4)c3c2N)c1 | -5.66 | –
8 | CC(=O)N1CCc2nc3sc(C(=O)c4ccc(F)cc4)c(N)c3c(C(F)(F)F)c2C1 | – | 20.6 µM (active)
9 | COc1ccc(NC(=O)CSc2nc3c(oc4ccccc43)c(=O)n2Cc2ccco2)cc1Cl | – | 14.6 µM (active)
10 | C[C@@H]1O[C@@H](O[C@@H]2C(=O)c3c(O)cc(O)cc3O[C@H]2c2ccc(O)c(O)c2)[C@H](O)[C@H](O)[C@H]1O | 2.1 | –
11 | CCOc1cc([N+](=O)[O-])cc2c1C(=O)Nc1ccccc1O2 | -12 | –
12 | CCCCCCn1c(=O)[nH]c2nc3cc(N)ccc3nc2c1=O | -0.0141 | –
13 | Cc1ccc(C)c(NC(=O)N2CC=C(c3c[nH]c4ccccc34)CC2)c1 | -19.7 | –
14 | Cc1c(C)n(Cc2ccccc2)c2ccc(C(=O)NCc3ccco3)cc12 | -24.7 | –
15 | O=C(c1ccccc1)C1C(=O)c2ccccc2C1=O | 2.89 | –
16 | O=[N+]([O-])c1cc(O)c2ncccc2c1 | -7.28 | –
17 | Cc1ccc(-n2c(O)c(/C=C3/C(c4ccccc4)=Nc4ccccc43)c(=O)[nH]c2=O)cc1 | -12.3 | –
18 | COc1cc(/C=C2/SC(=S)N(Cc3ccccc3)C2=O)cc(Cl)c1O | – | 4.44 µM (active)
19 | C/C(=N\NC(N)=S)C12CC3CC(CC(C3)C1)C2 | 3.49 | –
20 | COc1ccc(C(=O)c2sc3nc4c(c(C(F)(F)F)c3c2N)CN(C(C)=O)CC4)cc1OC | – | 23.1 µM (active)
21 | CN(C)S(=O)(=O)c1ccc(N2CCCC2)c(C(=O)N2CCN(S(=O)(=O)c3ccc(F)c(F)c3)CC2)c1 | 3.41 | –
22 | CCn1c(CNC(=O)C23CC4CC(CC(C4)C2)C3)nnc1SCC(=O)Nc1ccc(OC)cc1 | 6.03 | –
23 | COc1c(-c2ccc(O)c(O)c2)oc2cc(O)cc(O)c2c1=O | – | 14 µM (active)
24 | COc1ccc(NC(=O)CSc2ccc3c4c(cccc24)C(=O)c2ccccc2-3)cc1 | – | 8.2 µM (active)
25 | O=C(N/N=C/C=C/c1ccco1)c1ccncc1 | -0.284 | –
26 | CN1C(=O)N(C)c2ccc(C=O)c3cccc1c23 | -1.54 | –
